Laboratory results taken from ChEMBL document CHEMBL2218924, “A broad activity screen in support of a chemogenomic map for kinase signalling research and drug discovery” (Biochem J, 2013).

Key:
[1] = biological target: Protein kinase C alpha type (Homo sapiens) (UniProt P17252); details: at 1 µM
[2] = biological target: Protein kinase C alpha type (Homo sapiens) (UniProt P17252); details: at 10 µM
[3] = biological target: Protein kinase C beta type (Homo sapiens) (UniProt P05771); details: at 1 µM
[4] = biological target: Protein kinase C beta type (Homo sapiens) (UniProt P05771); details: at 10 µM
[5] = biological target: Protein kinase C beta type (Homo sapiens) (UniProt P05771); details: at 1 µM; remark: listed apart in the source
[6] = biological target: Protein kinase C beta type (Homo sapiens) (UniProt P05771); details: at 10 µM; remark: listed apart in the source
[7] = biological target: Protein kinase C delta type (Homo sapiens) (UniProt Q05655); details: at 1 µM
[8] = biological target: Protein kinase C delta type (Homo sapiens) (UniProt Q05655); details: at 10 µM
[9] = biological target: Protein kinase C gamma type (Homo sapiens) (UniProt P05129); details: at 1 µM
[10] = biological target: Protein kinase C gamma type (Homo sapiens) (UniProt P05129); details: at 10 µM

Protein kinase C beta type (Homo sapiens), sequence (P05771 2-671 limits assumed): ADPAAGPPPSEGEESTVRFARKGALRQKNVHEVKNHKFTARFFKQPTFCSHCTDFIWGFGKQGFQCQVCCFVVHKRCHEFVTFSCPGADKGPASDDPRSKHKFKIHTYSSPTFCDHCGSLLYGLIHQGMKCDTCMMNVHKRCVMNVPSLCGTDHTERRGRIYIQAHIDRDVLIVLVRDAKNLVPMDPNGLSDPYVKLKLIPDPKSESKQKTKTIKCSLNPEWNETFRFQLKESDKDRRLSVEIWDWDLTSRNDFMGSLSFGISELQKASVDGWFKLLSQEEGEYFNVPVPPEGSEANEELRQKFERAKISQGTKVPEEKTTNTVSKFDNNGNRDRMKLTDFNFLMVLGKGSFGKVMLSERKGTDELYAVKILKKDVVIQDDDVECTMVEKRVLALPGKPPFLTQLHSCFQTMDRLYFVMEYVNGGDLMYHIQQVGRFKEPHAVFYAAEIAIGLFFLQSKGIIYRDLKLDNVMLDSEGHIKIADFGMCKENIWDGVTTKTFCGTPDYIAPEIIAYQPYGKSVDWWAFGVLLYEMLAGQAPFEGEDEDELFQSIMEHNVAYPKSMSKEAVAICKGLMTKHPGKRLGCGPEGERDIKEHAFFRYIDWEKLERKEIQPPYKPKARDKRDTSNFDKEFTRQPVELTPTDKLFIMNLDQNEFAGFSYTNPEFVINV
Protein kinase C delta type (Homo sapiens), sequence (Q05655 whole entry, looked up): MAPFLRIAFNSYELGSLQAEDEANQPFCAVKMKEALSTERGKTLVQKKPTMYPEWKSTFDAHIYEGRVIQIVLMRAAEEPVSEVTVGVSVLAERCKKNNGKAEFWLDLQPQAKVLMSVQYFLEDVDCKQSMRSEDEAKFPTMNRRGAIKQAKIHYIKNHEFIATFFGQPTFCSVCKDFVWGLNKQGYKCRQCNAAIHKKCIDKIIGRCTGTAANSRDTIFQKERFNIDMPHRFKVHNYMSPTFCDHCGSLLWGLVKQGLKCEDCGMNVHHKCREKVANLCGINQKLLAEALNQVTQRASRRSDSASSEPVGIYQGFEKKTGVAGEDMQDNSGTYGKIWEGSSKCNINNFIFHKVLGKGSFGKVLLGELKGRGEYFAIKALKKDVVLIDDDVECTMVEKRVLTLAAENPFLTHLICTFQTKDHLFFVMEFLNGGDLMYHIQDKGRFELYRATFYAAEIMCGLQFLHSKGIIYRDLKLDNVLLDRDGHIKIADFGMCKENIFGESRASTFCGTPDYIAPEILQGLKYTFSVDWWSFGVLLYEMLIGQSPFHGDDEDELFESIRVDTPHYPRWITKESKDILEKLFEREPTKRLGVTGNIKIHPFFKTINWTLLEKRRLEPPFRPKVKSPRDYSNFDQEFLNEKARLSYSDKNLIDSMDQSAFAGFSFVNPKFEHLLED

Compound	residual activity [1] [%]	residual activity [2] [%]	residual activity [3] [%]	residual activity [4] [%]	residual activity [5] [%]	residual activity [6] [%]	residual activity [7] [%]	residual activity [8] [%]	residual activity [9] [%]	residual activity [10] [%]
COc1ccc(CNC(=O)Nc2ncc([N+](=O)[O-])s2)cc1	102	101								
COc1cc2ncnc(Nc3cccc(Cl)c3)c2cc1OC	103	108	110	106	107	108	104	109		
COc1cc2c(cc1OC)-c1n[nH]c(Nc3cccc(F)c3)c1C2	104	99	104	108	110	105	102	106	104	105
Nc1ncnc2c1c(-c1ccc(Oc3ccccc3)cc1)cn2C1CCCC1	102	98	103	103	99	91	94	100	111	104
CC(C)(C)n1nc(Cc2cccc3ccccc23)c2c(N)ncnc21	93	93	119	97	104	105	101	106	106	94
Cn1sc(=O)n(Cc2ccccc2)c1=O	85	3	94	54	89	43	87	45	59	3
c1ccc(-c2cnc(Nc3ccc(OCCN4CCCC4)cc3)s2)cc1	101	110	121	116					123	111
Cn1c2ccccc2c2c3c(c4c5ccccc5n(CCC#N)c4c21)CNC3=O	1	3	6	6					9	16
NC(=O)c1ccc(-c2nc(-c3ccc4c(c3)OCCO4)c(-c3ccccn3)[nH]2)cc1	90	96	124	121			93	100		
Cc1cc(C)c(/C=C2\C(=O)Nc3ccccc32)[nH]1	100	104								
NC(=O)Nc1sc(-c2ccc(F)cc2)cc1C(N)=O	91	54	103	77	105	89	78	31		
CC(C)c1nn(-c2c(Cl)cccc2Cl)c2nc(Cc3ccc(OCCO)cc3)[nH]c(=O)c12	105	107	125	106	104	95	103	105	94	106
O=C(O)/C=C/c1cc(Br)c(Br)c(Br)c1Br	105	102	124		97	101	100	96	96	
O=C(CCCc1ccc(-c2ccccc2F)cc1)Nc1ccc(O)cc1	106	108	112	108	108	101			104	110
O=C1NC(=O)C(c2c[nH]c3ccccc23)=C1c1c[nH]c2ccccc12	26	4	66	23	75	27	31	5	36	6
CC(C)[C@H](CO)Nc1nc(Nc2cc(N)cc(Cl)c2)c2ncn(C(C)C)c2n1	83	97					93	72	94	80
O=C1NC(=O)C(c2cn(CCCn3ccnc3)c3ccccc23)=C1Nc1ccccc1	6	2	19	2	27	6	8	2	8	2
CCCC(=O)Oc1ccc2[nH]c(C(=O)c3cc4ccccc4[nH]3)cc2c1	106	108		93	100		101			
O=C1Cc2c([nH]c3ccc(Br)cc23)-c2ccccc2N1	90	70				88	99	93		93
NCCNc1ncc(C(N)=O)c(Nc2cccc(C(F)(F)F)c2)n1	45	8	106	60			75	28	58	11
